From article PMC4336329 (PLoS ONE, 2015)
Out of some 310,000 compounds screened, about 14,000 (4.5%) showed an effect of 50% or more. The effect is printed as a negative number. The sample holds strong results, similar compounds and a random draw of the others, so the mix is not that of the screen.

Target: human ether-à-go-go-related gene (hERG) potassium channel (human, UniProt Q12809)
Experiment: primary screen, population patch clamp on CHO cells stably expressing hERG; higher = less effect of the substance
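Further: peak tail current of the secondary pulse compared with the same well before compound.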

Chain of human ether-à-go-go-related gene (hERG) potassium channel (Q12809 whole entry, looked up): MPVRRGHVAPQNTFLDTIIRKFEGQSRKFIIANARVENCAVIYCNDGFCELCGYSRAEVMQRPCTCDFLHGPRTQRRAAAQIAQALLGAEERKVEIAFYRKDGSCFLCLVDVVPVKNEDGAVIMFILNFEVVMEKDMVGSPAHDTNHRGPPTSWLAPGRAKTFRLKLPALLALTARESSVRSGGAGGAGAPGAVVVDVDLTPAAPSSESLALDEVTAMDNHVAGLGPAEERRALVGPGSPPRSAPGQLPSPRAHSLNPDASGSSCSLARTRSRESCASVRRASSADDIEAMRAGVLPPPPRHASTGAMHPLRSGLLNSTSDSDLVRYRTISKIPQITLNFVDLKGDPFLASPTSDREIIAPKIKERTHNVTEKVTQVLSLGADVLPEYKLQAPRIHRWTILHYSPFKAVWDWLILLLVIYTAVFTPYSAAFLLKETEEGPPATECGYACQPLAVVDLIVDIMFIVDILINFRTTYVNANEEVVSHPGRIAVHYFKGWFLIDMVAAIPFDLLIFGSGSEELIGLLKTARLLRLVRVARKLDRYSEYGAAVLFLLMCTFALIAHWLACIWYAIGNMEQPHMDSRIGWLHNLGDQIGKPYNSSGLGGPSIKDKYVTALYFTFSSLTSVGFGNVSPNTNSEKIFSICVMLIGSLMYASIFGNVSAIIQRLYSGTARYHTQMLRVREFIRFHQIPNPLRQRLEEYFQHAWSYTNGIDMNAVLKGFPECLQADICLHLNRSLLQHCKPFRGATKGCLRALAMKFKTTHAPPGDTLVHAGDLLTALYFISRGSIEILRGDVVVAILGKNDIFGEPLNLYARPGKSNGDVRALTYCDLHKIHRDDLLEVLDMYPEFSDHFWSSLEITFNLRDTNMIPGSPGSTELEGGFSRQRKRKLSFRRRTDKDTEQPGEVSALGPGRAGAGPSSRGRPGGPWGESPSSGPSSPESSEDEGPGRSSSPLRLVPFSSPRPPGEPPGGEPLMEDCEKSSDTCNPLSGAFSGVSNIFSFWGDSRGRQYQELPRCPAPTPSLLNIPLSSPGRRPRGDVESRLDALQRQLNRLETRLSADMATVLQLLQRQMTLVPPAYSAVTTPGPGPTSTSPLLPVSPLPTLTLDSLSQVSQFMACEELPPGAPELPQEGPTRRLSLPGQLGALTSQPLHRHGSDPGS

| Compound | hERG current change (%, negative = inhibition) at 10uM |
| --- | --- |
| CCOC(=O)c1c(NC(=O)CSc2nnc(C)s2)sc2c1CCC(C)C2 (stereo not shown) | 21.5% |
| O=C(CSc1nnc(-c2cccc(S(=O)(=O)N3CCOCC3)c2)n1C1CCCCCC1)NCc1ccccc1 | -17.5% |
| CCCCn1c(N)c(N(CCC(C)C)C(=O)c2ccc([N+](=O)[O-])s2)c(=O)[nH]c1=O | -51.1% |
| CCNC(=O)Nn1c(-c2ccccc2)nc2ccccc2c1=O | 22.9% |
| COc1cc2c(cc1OC)CN(C(=O)COc1ccc(C#N)cc1)CC2 | -63.4% |
| O=C(CN1C(=O)C2(OCCO2)c2ccccc21)c1ccc(F)cc1 | 2.09% |
| CN(C)c1ccc(P(=O)(COc2ccc([N+](=O)[O-])cc2)c2ccc(N(C)C)cc2)cc1 | -41.9% |
| CCN(CC)S(=O)(=O)c1ccc(OC)c(NC(=O)CSc2cc(C)ccc2C)c1 | -13.3% |
| Cc1cc(C)c(NC(=O)Cn2nnc(C(=O)NCc3cccs3)c2N)c(C)c1 | 20% |
| COc1ccc(/C=N/NC(=O)c2cccc(Br)c2)cc1CSc1ccccn1 | 2.67% |
| CCOc1ccc(Nc2nc3c(c(=O)[nH]2)CCCC3)cc1 | -3.98% |
| CCOc1ccc(C2c3[nH]c4ccccc4c3CCN2Cc2cccn2-c2ncccn2)cc1 (stereo not shown) | -53.3% |
| CCCCCSc1cc(O)c(C(CNC)C(C)C)cc1OC.O=C(O)/C=C\C(=O)O (stereo not shown) | -12.9% |
| Cc1occc1C(=O)N/N=C/c1ccc(-c2cccc([N+](=O)[O-])c2)o1 | 1.37% |
| COc1ccc(NC(=S)N2CCN(Cc3cccc(F)c3)CC2)c(OC)c1 | -6.36% |
| CC(C)CCNC(=O)CCn1nc(-c2ccc(Cl)cc2)ccc1=O | -54.6% |
| COc1ccc(P(=O)(COc2ccc([N+](=O)[O-])cc2)c2ccc(OC)cc2)cc1 | -71% |
| Cc1ccc(C(=O)NCC2CCCO2)cc1[N+](=O)[O-] (stereo not shown) | 4.29% |
| Cc1ccc(-n2cccn2)c(CN2CCCC(C(=O)c3sccc3C)C2)c1 (stereo not shown) | -85.4% |
| CC(C)N1CCc2c(sc(NC(=O)C3CCCCC3)c2C(N)=O)C1.Cl | -21.7% |
| CC(C)(C)C(=O)O/N=C(\N)c1ccc([N+](=O)[O-])s1 | 20.7% |
| C=CCNC(=O)c1cn(CC)c2cc(N3CCN(C(=O)c4ccco4)CC3)c(F)cc2c1=O | -63.6% |
| O=C(NCCCN1CCOCC1)c1ccccc1N1C(=O)[C@@H]2Cc3c([nH]c4ccccc34)C(c3ccc(F)cc3)N2C1=O (stereo partly shown) | -68% |

| Compound | hERG current change (%, negative = inhibition) at 10uM |
| --- | --- |
| CCCN1CCN(C(=O)c2cccc3c2C(=O)N(CCOC)C3)CC1 | 13% |
| O=C(O)CCCC(=O)N1CCN(c2nc(-c3ccccc3)c3ccccc3n2)CC1 | 1.86% |
| COCCN(C(=O)/C=C/c1ccccc1)c1nnc(-c2cccnc2)s1 | -9.61% |
| O=C(Cn1nnc(-c2ccccc2)n1)c1ccccc1 | 7.22% |
| Cc1ccc2[nH]c(=O)c(CN(CCCN3CCOCC3)C(=O)Nc3ccc(Cl)cc3)cc2c1 | -71.7% |
| CCCN1C2CCCC1CC(NC(=S)Nc1cc(C)ccc1C)C2 (stereo not shown) | 11.6% |
| COc1cc(C(=O)NCCc2cn3ccc(C)cc3n2)cc(OC)c1OC | -27% |
| CCOc1ccccc1NC(=O)C(Sc1nnc2ccccn12)c1ccccc1 (stereo not shown) | -12.5% |
| COc1cccc(NC(=O)CN(C)C(=O)c2cc(C3CC3)nn2-c2ccccc2)c1 | -23.1% |
| COc1cccc(N2CCN(CC(=O)Nc3ccc(SC(F)F)cc3)CC2)c1 | -65.5% |
| CCOc1cnc(C(=O)NNC(=O)c2ccccc2Br)o1 | 11% |
| COc1cccc(N2CC(NC(=O)c3cccc4ccccc34)CC2=O)c1 (stereo not shown) | -6.44% |
| CCOc1ccccc1CNC(=O)c1ccc(NC(=O)C2=CSCCO2)cc1 | 7.72% |
| O=C(O)C1C2C=CC(C2)C1C(=O)Nc1cccc(C(F)(F)F)c1 (stereo not shown) | 8.95% |
| COc1ccccc1C(CCNCc1ccccc1)c1ccc(OC(C)C)cc1 (stereo not shown) | -59.3% |
| COc1cc(OC)cc(-c2c(-c3cccs3)c3cc(-c4ccn[nH]4)ccc3n2C)c1 | 7.72% |
| CC(NCc1cccc(OCc2ccccc2)c1)C(O)c1ccccc1.Cl (stereo not shown) | -50.9% |
| CCN1/C(=C/c2ccc3ccccc3[n+]2CCCS(=O)(=O)[O-])C=Cc2cc(C)ccc21 | 24.2% |
| O=C(Nc1ccc(N2CCCC2)cc1)c1ccc(Br)o1 | -20.8% |
| Cc1cccc(NC(=O)c2ccccc2NC(=O)c2ccccc2)n1 | -0.693% |
| O=C(NCC1CCCO1)c1ccc2c(=O)n(Cc3ccc(Cl)cc3)c(=S)[nH]c2c1 (stereo not shown) | 6.02% |
| O=C(Nc1nnc(SCC(=O)N2CCCCC2)s1)c1cccs1 | 4.86% |
| COn1c(SCc2ccc(C)cc2C)nc2ccccc2c1=O | 7.64% |

| Compound | hERG current change (%, negative = inhibition) at 10uM |
| --- | --- |
| COC(=O)C1=C(C)N(Cc2ccccc2)C(=NCc2cc(OC)c(OC)c(OC)c2)N[C@H]1c1cccc(F)c1 | -23% |
| CC(OC(=O)CCc1c[nH]c2ccccc12)C(=O)c1ccccc1 (stereo not shown) | -17.8% |
| Cc1ccc(C2=NN(S(=O)(=O)c3ccccc3)C(c3ccco3)C2)cc1 (stereo not shown) | 8.53% |
| CCN1CCc2c(sc(NC(=O)c3ccc(S(=O)(=O)N4CCOCC4)cc3)c2C(=O)OC)C1.Cl | -42.2% |
| O=C(c1ccc(Cl)cc1)N1CCN(c2cccc3[nH]ccc23)CC1 | 3.68% |
| CCC(C)[C@H](N)c1nnc(SCC(=O)Nc2cccc(Cl)c2)o1.Cl (stereo partly shown) | -15.6% |
| CCN(CC)C(=O)NC1CC2CCCC(C1)N2Cc1ccccc1 (stereo not shown) | -6.25% |
| Fc1ccc(C2CC(c3ccc(F)cc3)n3ncnc3N2)cc1 (stereo not shown) | -60% |
| O=C1CN(C(=O)/C=C/c2ccc(Cl)cc2Cl)CCN1 | -19.2% |
| COc1cc(OC)nc(Oc2ccccc2C(=O)Oc2ccc(Cl)cc2)n1 | -21.6% |
| CN(C)C(N)=NCCC[C@H](N)C(=O)O.Cl | 9.67% |
| O=c1c(Cl)c(Nc2cccc(Cl)c2)cnn1-c1nc2ccccc2s1 | -2.51% |
| Cc1ccc(C(=O)CCC(=O)N2CCC(C(N)=O)CC2)cc1 | 32% |
| CCc1nnc(NC(=O)c2c(-c3ccccc3)noc2C)s1 | 10.2% |
| C=CCNC(=O)c1ccc(CN(c2ccc(OCC)cc2)S(=O)(=O)c2ccc(C)cc2)cc1 | -62% |
| CCOc1ccccc1NC(=S)NCCc1ccccc1 | 4.14% |
| CC(=O)Nc1nc(SCc2ccc(Cl)cc2Cl)n[nH]1 | 16.4% |
| Cc1ccc(F)cc1NC(=O)C12CC3CC(C1)CC(n1cnc([N+](=O)[O-])n1)(C3)C2 | -52.8% |
| C/C(=N\NC(=O)C1CC1)c1ccccc1O | 0.248% |
| COc1ccc(-c2cc3ccccc3n2CC(O)CN2CCCCC2)cc1.O=C(O)C(=O)O (stereo not shown) | -79.6% |
| CCC1CCCCN1CCCNC(=O)Cn1ncc2c(C)n(Cc3ccccc3Cl)c(C)c2c1=O (stereo not shown) | -14.6% |
| COc1ccc2ccccc2c1CNC(C)CCc1ccccc1.O=C(O)C(=O)O (stereo not shown) | -77.8% |
| OCCC1CN(Cc2ccc3cc(Cl)ccc3n2)CCN1Cc1ccsc1 (stereo not shown) | -65% |

| Compound | hERG current change (%, negative = inhibition) at 10uM |
| --- | --- |
| COc1ccc(C(CNC(=O)c2cccc(S(=O)(=O)N3CCCC3)c2)N2CCCC2)cc1 (stereo not shown) | -22.9% |
| C=CCn1c(NCCc2ccccc2)nc2c1c(=O)n(C)c(=O)n2C | -1.17% |
| CC(=O)Oc1ccc2c(C)c(CC(C)O)c(=O)oc2c1 (stereo not shown) | 6.98% |
| CN1CCN(CC(=O)Nc2cccc([N+](=O)[O-])c2)CC1 | 3.24% |
| COc1cc(NC(=O)CSc2nnc3ccc(-c4cccnc4)nn23)cc(OC)c1 | -9.05% |
| CN(C)S(=O)(=O)c1cccc(C(=O)N(Cc2ccc(F)cc2)Cc2ccco2)c1 | -52.3% |
| OCC(Cc1ccccc1)Nc1c2ccccc2nc2ccccc12 (stereo not shown) | -71.2% |
| COc1cccc(C2CC(c3cccs3)=NN2S(C)(=O)=O)c1OC (stereo not shown) | 7.29% |
| c1coc(CNc2c3c(nc4ncnn24)CCC3)c1 | -29.6% |
| O=C1CNC(=O)/C1=C/c1ccc(Br)cc1 | 16.7% |
| O=C(CCn1ccc2cc(S(=O)(=O)N3CCCC3)ccc21)NCCc1ccccc1 | -16.9% |
| CC(C)CN1C=C2C(=O)C(C)(OC(=O)CCc3ccccc3)C(=O)C=C2C=C1c1ccc(C#N)cc1 (stereo not shown) | -26.9% |
| CN1CCN(c2ccc(-c3cccc(NC(=O)COc4ccccc4)c3)nn2)CC1 | -35.9% |
| COc1cccc(O)c1CN1CCC(C(=O)Nc2ccc(-c3cccc(C)c3)cc2)CC1 | -11.2% |
| COc1cccc(C(C(=O)NC2CCCC2)N(C(=O)c2ccco2)c2ccc(C(C)=O)cc2)c1OC (stereo not shown) | -13.3% |
| Clc1ccccc1OCCN1CCC(Cc2ccccc2)CC1.O=C(O)C(=O)O | -73.4% |
| Cc1oc(-c2ccc(C(F)(F)F)cc2)nc1CN(Cc1ccccn1)C[C@@H]1CCC(=O)N1 | -38.2% |
| O=C(CCN1C(=O)c2ccccc2C1=O)NCc1ccc(Cl)cc1 | -16.9% |
| C#CC[N+](C)(C)CCCCCCCC.[Br-] | -15.9% |
| Cc1cc(C)cc(NC(=O)CCCN2C(=O)C(c3ccccc3)Oc3cccnc32)c1 (stereo not shown) | -1.03% |
| CCOc1ccc(NC(=O)CCN2CCN(c3ccccc3OC)CC2)cc1 | -33.8% |
| COC(=O)CC1SC(=O)NC1=Nc1ccc(OC)cc1 (stereo not shown) | 1.66% |
